Test results from PubChem BioAssay (NCATS).
Where “and” joins values, the source holds several entries; their conditions need not be identical. Identical values can stand only once. Results filed as inconclusive are left out. The source holds several records for some structures; these can differ, active in one and inactive in another. Calls of active or inactive are those of the source. Calls follow the shape of the dose curve; as a rule, active = well fitted curve in the direction sought with a large enough effect; inconclusive = small, poorly fitted or top-dose-only effect, or another doubt; inactive = no such curve, though single readings can be large; an effect the other way counts as inactive or inconclusive.

Tests used:
MCC-13 = test: qHTS assay to identify novel small-molecules to repurpose for Merkel cell carcinoma treatment (AID 1296009); conditions: MCC and control cell lines, CellTiter-Glo viability, 72 h; series mostly up to 46 µM; also: nearly all actives have a fitted effect of over 60% in size
Outline: (§1)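 CellTiter-Glo luminescence after 72 hr compound exposure at 37 degree celsius gave cell viability. Libraries NPC and MIPE were run as 8- and 11-point dose responses; RLUs normalized to DMSO (negative) and no-cell (cytotoxicity) controls.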

MKL-1 = test: as above; conditions: MCC and control cell lines, CellTiter-Glo viability, 72 h; series mostly up to 46 µM
Outline: as §1

MKL-2 = test: as above; conditions: MCC and control cell lines, CellTiter-Glo viability, 72 h; series mostly up to 46 µM
Outline: as §1

WaGa = test: as above; conditions: MCC and control cell lines, CellTiter-Glo viability, 72 h; series mostly up to 46 µM
Outline: as §1

C33A = test: Primary qHTS to identify gynecologic anti-cancer compounds using libraries of approved drugs and bioactive compounds (AID 1345084); conditions: Gynecologic cancer cell panel viability, ATPlite luminescence, 48 h; series mostly up to 57.5 µM; also: nearly all actives have a fitted effect of over 55% in size
Outline: (§2)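 Measured: luminescence after ATPlite addition (15 min, RT). Exposure: 48 h, 37 C, 5% CO2.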

HeLa = test: as above; conditions: Gynecologic cancer cell panel viability, ATPlite luminescence, 48 h; series mostly up to 57.5 µM
Outline: as §2

Hek293T = test: as above; conditions: Gynecologic cancer cell panel viability, ATPlite luminescence, 48 h, control line for the selectivity index; series mostly up to 57.5 µM
Outline: as §2

JEG-3 = test: as above; conditions: Gynecologic cancer cell panel viability, ATPlite luminescence, 48 h; series mostly up to 57.5 µM
Outline: as §2

PA-1 = test: as above; conditions: Gynecologic cancer cell panel viability, ATPlite luminescence, 48 h; series mostly up to 57.5 µM
Outline: as §2

Tov-21-G = test: as above; conditions: Gynecologic cancer cell panel viability, ATPlite luminescence, 48 h; series mostly up to 57.5 µM
Outline: as §2

Tov112D = test: as above; conditions: Gynecologic cancer cell panel viability, ATPlite luminescence, 48 h; series mostly up to 57.5 µM
Outline: as §2

[1] = Drug repurposing screens with cells derived from glioblastoma tumor samples (AID 1345199); conditions: GBM patient neurospheres viability, ATP luminescence, 48 h; for Potency: tumour line A; as to all read-outs here: nearly all actives have a fitted effect of over 40% in size
Outline: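 Primary testing used CD133+ neurospheres from four GBM patients, seven concentrations, 48 h exposure and ATP-based viability; confirmation added three slower-growing patient lines.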

CAOV3 = test: Primary qHTS to identify gynecologic anti-cancer compounds using libraries of approved drugs and bioactive compounds (AID 1345084); conditions: Gynecologic cancer cell panel viability, ATPlite luminescence, 48 h; series mostly up to 57.5 µM; also: nearly all actives have a fitted effect of over 55% in size
Outline: as §2

CASKI = test: as above; conditions: Gynecologic cancer cell panel viability, ATPlite luminescence, 48 h; series mostly up to 57.5 µM
Outline: as §2

Es-2 = test: as above; conditions: Gynecologic cancer cell panel viability, ATPlite luminescence, 48 h; series mostly up to 57.5 µM
Outline: as §2

OV90 = test: as above; conditions: Gynecologic cancer cell panel viability, ATPlite luminescence, 48 h; series mostly up to 57.5 µM
Outline: as §2

SKOV3 = test: as above; conditions: Gynecologic cancer cell panel viability, ATPlite luminescence, 48 h; series mostly up to 57.5 µM
Outline: as §2

MCC-26 = test: qHTS assay to identify novel small-molecules to repurpose for Merkel cell carcinoma treatment (AID 1296009); conditions: MCC and control cell lines, CellTiter-Glo viability, 72 h; series mostly up to 46 µM; also: nearly all actives have a fitted effect of over 60% in size
Outline: as §1

UISO = test: as above; conditions: MCC and control cell lines, CellTiter-Glo viability, 72 h; series mostly up to 46 µM
Outline: as §1

[2] = at 45.9 µM (top of the series), tumour line B
[3] = at 45.9 µM (top of the series), tumour line D
[4] = at 108 µM (top of the series), tumour line B
% is scaled to controls: 0 for no effect and ±100 for the full control effect; potency is read from the fitted curve at half-maximal effect.

CN1C(=O)[C@@H](NC(=O)c2cc3ccccc3[nH]2)N=C(c2ccccc2)c2ccccc21
inactive: Potency (MCC-13) | Potency (MKL-1) | Potency (MKL-2) | Potency (WaGa) | Potency (C33A) | Potency (HeLa) | Potency (Hek293T) | Potency (JEG-3) | Potency (PA-1) | Potency (Tov-21-G) | Potency (Tov112D) | activity, negative = cell killing [1, 2] 8.15% | activity, negative = cell killing [1, 3] -1.15%

CNC(C)Cc1ccc2c(c1)OCO2 (stereo not drawn)
active: Potency [1] 50.1 µM
inactive: Potency (MCC-13) | Potency (MKL-2) | Potency (C33A) | Potency (CAOV3) | Potency (CASKI) | Potency (Es-2) | Potency (HeLa) | Potency (Hek293T) | Potency (JEG-3) | Potency (OV90) | Potency (PA-1) | Potency (SKOV3) | Potency (Tov-21-G) | Potency (Tov112D) | activity, negative = cell killing [1, 4] 0.451% | activity, negative = cell killing ([1]; at 108 µM (top of the series), tumour line D) -9%

CC[C@]1(O)CC[C@H]2[C@@H]3CCC4=CCCC[C@@H]4[C@H]3CC[C@@]21C
active: Potency [1] 10 µM
inactive: Potency (MCC-26) | Potency (MKL-1) | Potency (MKL-2) | Potency (WaGa) | Potency (CASKI) | Potency (JEG-3) | activity, negative = cell killing [1, 2] -25.8%

C=CC[C@]1(O)CC[C@H]2[C@@H]3CCC4=CC(=O)CCC4=C3C=C[C@@]21C
active: Potency [1] 17.8 µM
inactive: Potency (MCC-13) | Potency (MCC-26) | Potency (MKL-1) | Potency (UISO) | Potency (CAOV3) | Potency (CASKI) | Potency (Es-2) | Potency (HeLa) | Potency (Hek293T) | Potency (JEG-3) | Potency (PA-1) | Potency (Tov-21-G) | Potency (Tov112D) | activity, negative = cell killing [1, 2] -12.5%

C[C@@H]1C[C@@H]([C@H](O)CC2CC(=O)NC(=O)C2)C(=O)[C@@H](C)C1
inactive: Potency (JEG-3)
active: Potency (MCC-13) 944 nM and 4.69 µM | Potency (MKL-1) 1.66 µM | Potency (MKL-2) 2.09 µM | Potency (UISO) 1.06 µM and 1.18 µM | Potency (WaGa) 5.9 µM | Potency (CAOV3) 25.1 µM | Potency (Es-2) 0.794 µM | Potency (Hek293T) 0.501 µM | Potency (OV90) 0.631 µM | Potency (PA-1) 0.708 µM | Potency (SKOV3) 2.82 µM | Potency (Tov-21-G) 0.501 µM | Potency (Tov112D) 0.562 µM

COc1ccc2c(C(=O)c3ccc(Cl)cc3)c(C)n(CC(=O)O)c2c1
inactive: Potency (C33A) | Potency (CASKI) | Potency (Hek293T) | Potency (JEG-3) | Potency (OV90) | activity, negative = cell killing [1, 2] -15.8% | activity, negative = cell killing [1, 3] -19.1%
active: Potency (UISO) 26.6 µM

O=C(CCl)c1ccc(Cl)cc1Cl
inactive: Potency (MCC-13) | Potency (MCC-26) | Potency (UISO) | Potency (C33A) | Potency (CAOV3) | Potency (CASKI) | Potency (Es-2) | Potency (HeLa) | Potency (Hek293T) | Potency (JEG-3) | Potency (OV90) | Potency (PA-1) | Potency (SKOV3) | Potency (Tov-21-G) | Potency (Tov112D) | activity, negative = cell killing [1, 3] -23.6%

COc1cc(CC(C)N)c(OC)cc1Br (stereo not drawn)
inactive: Potency (CAOV3) | Potency (Es-2) | Potency (JEG-3) | Potency (OV90) | Potency (Tov112D) | activity, negative = cell killing [1, 2] -9.73% | activity, negative = cell killing [1, 4] -15.6%
active: Potency (MKL-2) 3.18 µM | Potency (WaGa) 50.4 µM | Potency (HeLa) 25.1 µM | Potency [1] 35.5 µM and 12.6 µM

CN1C(=O)CN=C(c2ccccc2)c2cc(Cl)ccc21
inactive: Potency (MCC-26) | Potency (MKL-1) | Potency (MKL-2) | Potency (UISO) | Potency (WaGa) | Potency (C33A) | Potency (CASKI) | Potency (Es-2) | Potency (HeLa) | Potency (Hek293T) | Potency (JEG-3) | Potency (OV90) | Potency (PA-1) | Potency (Tov-21-G) | Potency (Tov112D) | activity, negative = cell killing [1, 2] -4.05% | activity, negative = cell killing [1, 3] -1.05%

CCC(OC(C)=O)C(CC(C)NC)(c1ccccc1)c1ccccc1 (stereo not drawn)
active: Potency (UISO) 49.1 µM | Potency (CAOV3) 39.8 µM | Potency (HeLa) 31.6 µM
inactive: Potency (Tov-21-G)
